The text below walks through data of PubChem BioAssay (EPA / NIEHS).

Results filed as inconclusive are left out. Active and inactive are the calls of the source. How the source made its calls: active means hit-call score of the fitted dose curve at least 0.9, where 1 is the maximum; inconclusive means response in the unintended direction; inactive means score below 0.9.

Read-out in the assay: sulfotransferase (SULT2A), SULT2A1 (gene 6822)
The assay is described as follows: CLD_SULT2A_6hr: CellzDirect (CLD) Gene Expression Assay for sulfotransferase (SULT2A) at 6 hours (AID 2283669).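 Further: hits raise transcript level above the DMSO vehicle baseline.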 On the procedure:
CLD_6hr is a cell-based, multiplexed-readout assay that uses hepatocyte, a human liver primary cell, with measurements taken at 6 hours after chemical dosing in a 96-well plate.CLD_SULT2A_6hr is one of 16 assay component(s) measured or calculated from the CLD_6hr assay. It is designed to make measurements of mRNA induction, a form of inducible reporter, as detected with chemiluminescence signals by Quantitative Nuclease Protection Assay (qNPA) technology.Data from the assay component CLD_SULT2A_6hr was analyzed at the endpoint, CLD_SULT2A_6hr, in the positive analysis fitting direction relative to DMSO as the negative control and baseline of activity. Using a type of inducible reporter, gain-of-signal activity can be used to understand changes in the reporter gene as they relate to the gene SULT2A1. Furthermore, this assay endpoint can be referred to as a primary readout. To generalize the intended target to other relatable targets, this assay endpoint is annotated to the transferase intended target family, where subfamily is sulfotransferase.
Human hepatocyte cultures were treated daily for two consecutive days with fresh dosing solutions containing appropriate concentrations of the 320 ToxCast chemicals (chemical identities were blinded to CellzDirect and other ToxCast collaborators), vehicle control (0.2% DMSO), and positive control inducers as summarized in Table 1. Due to the large number of treatment groups and chemicals examined, the ToxCast chemicals were divided into two groups (spanning two independent cultures of hepatocytes from separate donor preparations (Hu778: ToxCast plates 1 and 2; Hu776: ToxCast plates 3 and 4). Each preparation of human hepatocyte cultures was treated with respective vehicle control, medium only control, set of six positive controls/reference chemicals for the five hepatic receptor pathways, and a subset of eight of the ToxCast chemicals (indoxacarb, pyrithiobac-sodium, norflurazon, cyhalofop-butyl, methomyl, thiram, acetochlor, and propiconazole). These replicate data, coupled with internal replicates designed within the blinded ToxCast chemical library, provided additional data to evaluate interindividual differences between hepatocyte preparations and their potential impact on chemical profiles.Cell morphology and integrity were evaluated using phase-contrast microscopy as an indicator of hepatocyte cell health (Tyson & Green, 1987). Cultures for each treatment group (i.e., media, vehicle [0.2% DMSO], positive control inducers [multiple concentrations], and the ToxCast chemicals [multiple concentrations]) were observed and cell morphology was assessed relative to vehicle control cultures at each harvest time point (0, 6, 24, or 48 h). […] Images were evaluated at the conclusion of the study to assess changes in cell integrity and account for the effects of chemical exposure on uncharacteristic changes in concentration-dependent gene expression profiles. The results from these determinations of apparent cytotoxicity were annotated (yes/no) alongside the corresponding qNPA data for reference.At the conclusion of each treatment period, hepatocyte cultures (96-well) were washed with 1 volume of HBSS, lysed by addition of 25 ul ArrayPlate lysis buffer (HTG, Tucson, AZ), and 70 ul/well of Denaturation Oil, denatured by incubation at 95C for 10 min, and frozen at approximately -70C until analysis by nuclease protection assay (qNPA) (Roberts et al., 2007). For qNPA analysis, cell lysates were thawed at 50C for approximately 30 min, qNPA probes were added, and samples were incubated at 95C for 10 min to begin the detection process by denaturing the target RNA, dissociating the duplexes and secondary structure hybridization. At the conclusion of the hybridization period, S1 nuclease reagent was added to each sample to digest all nonprotected nucleotides at 50C for 60-90 min. […]
Consider `CCOc1nc(C(Cl)(Cl)Cl)ns1`, for which the compound was classed as inactive. As for `CSC(=O)c1c(C(F)F)nc(C(F)(F)F)c(C(=O)SC)c1CC(C)C`, the compound was called inactive. Same read-out and setting: as for `CC(C)NC(=O)N1CC(=O)N(c2cc(Cl)cc(Cl)c2)C1=O`, the entry is “inactive”. Still for that read-out and setting: the entry for `COCC(C)N(C(=O)CCl)c1c(C)csc1C` (stereo not given) is “inactive”; for `CO/N=C(/C1=NOCCO1)c1ccccc1Oc1ncnc(Oc2ccccc2Cl)c1F` it is “inactive”. In the case of `CCCN(CC)CC1COC2(CCC(C(C)(C)C)CC2)O1` (stereo not given), the call was inactive.

As for `COP(=S)(OC)Oc1ccc([N+](=O)[O-])c(C)c1`, the compound was called inactive. Same read-out and setting: the entry for `COP(=S)(OC)SCn1nnc2ccccc2c1=O` is “inactive”.

One may read the AC50 as the concentration at which the activity in the assay is half-maximal. `CCCCOCN(C(=O)CCl)c1c(CC)cccc1CC`: the AC50 is 4.32 µM (active).

On to `COCc1cnc(C2=NC(C)(C(C)C)C(=O)N2)c(C(=O)O)c1` (stereo not given), for which the result was inactive. On the same count and under the same terms, the entry for `CC1(C)C(C(=O)OC(C#N)c2cccc(Oc3ccccc3)c2)C1(C)C` (stereo not given) is “inactive”; for `CCOP(=S)(OCC)Oc1nc(Cl)n(C(C)C)n1` it is “inactive”.

Take `N#Cc1c(Cl)cccc1Cl`: the compound was classed as inactive. On the same count and under the same terms, the entry for `CC(C)(C)C(=O)C(Oc1ccc(Cl)cc1)n1cncn1` (stereo not given) is “inactive”. The same measure, in the same setting: as for `CC1(C)C(C=C(Cl)Cl)C1C(=O)OC(C#N)c1cccc(Oc2ccccc2)c1` (stereo not given), the entry is “inactive”. Consider `CCCC(=NOCC)C1=C(O)CC(CC(C)SCC)CC1=O` (stereo not given), for which the result was inactive. Same read-out and setting: as for `CCOP(=O)(OCC)Oc1nc(Cl)c(Cl)cc1Cl`, the entry is “inactive”. On the same count and under the same terms, as for `O=P(O)(O)CCCl`, the entry is “inactive”; as for `Clc1cccc(C(Cl)(Cl)Cl)n1`, “inactive”; as for `CCOc1nc(F)cc2nc(S(=O)(=O)Nc3c(Cl)cccc3Cl)nn12`, “inactive”. On to `CCOc1cc(C(C)(C)C)ccc1C1COC(c2c(F)cccc2F)=N1` (stereo not given), for which the outcome was inactive. Same read-out and setting: the entry for `O=c1n(Cl)c(=O)n(Cl)c(=O)n1Cl` is “inactive”; for `COCC(=O)N(c1c(C)cccc1C)C(C)C(=O)OC` (stereo not given) it is “inactive”; for `COC(=O)c1c(C(F)F)nc(C(F)(F)F)c(C2=NCCS2)c1CC(C)C` it is “inactive”. Still for that read-out and setting: as for `CC1(C)CON(Cc2ccccc2Cl)C1=O`, the entry is “inactive”; as for `N#CN=C1SCCN1Cc1ccc(Cl)nc1`, “inactive”. On to `CCSC(=O)N1CCCCCC1`, for which the compound was called inactive. The same measure, in the same setting: the entry for `COP(=O)(OC)O/C(C)=C/C(=O)N(C)C` is “inactive”; for `Cc1cc(C)nc(Nc2ccccc2)n1` it is “inactive”; for `OC(c1ccc(Cl)cc1)(c1ccc(Cl)cc1)C(Cl)(Cl)Cl` it is “inactive”. Turning to `CS(=O)(=O)c1cc(C(F)(F)F)ccc1C(=O)c1cnoc1C1CC1`, the outcome was inactive.

In the case of `Cc1nc(N(C)C)nc(OC(=O)N(C)C)c1C`, the outcome was inactive. Same read-out and setting: as for `CS(=O)(=O)c1ccc(C(=O)C2C(=O)CCCC2=O)c([N+](=O)[O-])c1`, the entry is “inactive”. Same read-out and setting: the entry for `COc1cc(Cl)c(OC)cc1Cl` is “inactive”; for `COC(=O)NC(=S)Nc1ccccc1NC(=S)NC(=O)OC` it is “inactive”; for `CCNP(=S)(OC)O/C(C)=C/C(=O)OC(C)C` (stereo not given) it is “inactive”. The same measure, in the same setting: the entry for `N#Cc1c[nH]cc1-c1cccc2c1OC(F)(F)O2` is “inactive”; for `CCN(CC)c1nc(C)cc(OP(=S)(OC)OC)n1` it is “inactive”.

In the case of `Cc1ccc(N=CN(C)C=Nc2ccc(C)cc2C)c(C)c1`, the outcome was inactive. Same read-out and setting: the entry for `CCN(CC)C(=O)C(C)Oc1cccc2ccccc12` (stereo not given) is “inactive”.
